In the library only some 10% were active in any assay of this set; here they are far more common.
GPT2 inhibitor: GPT2 alanine aminotransferase inhibition | Recombinant GPT2, coupled pyruvate oxidase/HRP Amplex Red fluorescence | Q8TD30 | AID 1671188 | Potency, µM (series often up to 57.7 µM), usual class: inhibitors | hit rate 0.25% among 100,000; note: nearly all actives have a fitted effect of over 60% in size
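Fluorescence of coupled pyruvate oxidase/HRP/Amplex Red system (50uM Amplex, 30 min, dark) reports pyruvate formed by GPT2. Enzyme reaction: 10ng/uL GPT2, 2mM L-alanine, 250uM a-KG, 30 min room temperature, pH 7.5; 50uM AOA control.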
3T3 cytotox: kills NIH 3T3 cells | NIH 3T3 viability, CellTiter-Glo ATP luminescence, 48-72 h | Potency, µM (series often up to 96.7 µM), most hits filed as inhibitors | hit rate 4.3% among 94,000 | AID 1345082; note: nearly all actives have a fitted effect of over 55% in size
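Viability of NIH 3T3 cells after 48 or 72 hr compound treatment at 37 °C was assessed by CellTiter-Glo, with luminescence imaged following a 10 min room-temperature step.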
NPR1 antag: antagonists of human natriuretic peptide receptor Npr1 | P16066 | HEK293 hNpr1 GloSensor cGMP, ANP-stimulated luminescence | Potency, µM (doses to about 46.3 µM), usual class: inhibitors | hit rate 1.6% among 76,000; calls by dose curve; note: nearly all actives have a fitted effect of over 60% in size
Target sequence (P16066 whole entry, looked up): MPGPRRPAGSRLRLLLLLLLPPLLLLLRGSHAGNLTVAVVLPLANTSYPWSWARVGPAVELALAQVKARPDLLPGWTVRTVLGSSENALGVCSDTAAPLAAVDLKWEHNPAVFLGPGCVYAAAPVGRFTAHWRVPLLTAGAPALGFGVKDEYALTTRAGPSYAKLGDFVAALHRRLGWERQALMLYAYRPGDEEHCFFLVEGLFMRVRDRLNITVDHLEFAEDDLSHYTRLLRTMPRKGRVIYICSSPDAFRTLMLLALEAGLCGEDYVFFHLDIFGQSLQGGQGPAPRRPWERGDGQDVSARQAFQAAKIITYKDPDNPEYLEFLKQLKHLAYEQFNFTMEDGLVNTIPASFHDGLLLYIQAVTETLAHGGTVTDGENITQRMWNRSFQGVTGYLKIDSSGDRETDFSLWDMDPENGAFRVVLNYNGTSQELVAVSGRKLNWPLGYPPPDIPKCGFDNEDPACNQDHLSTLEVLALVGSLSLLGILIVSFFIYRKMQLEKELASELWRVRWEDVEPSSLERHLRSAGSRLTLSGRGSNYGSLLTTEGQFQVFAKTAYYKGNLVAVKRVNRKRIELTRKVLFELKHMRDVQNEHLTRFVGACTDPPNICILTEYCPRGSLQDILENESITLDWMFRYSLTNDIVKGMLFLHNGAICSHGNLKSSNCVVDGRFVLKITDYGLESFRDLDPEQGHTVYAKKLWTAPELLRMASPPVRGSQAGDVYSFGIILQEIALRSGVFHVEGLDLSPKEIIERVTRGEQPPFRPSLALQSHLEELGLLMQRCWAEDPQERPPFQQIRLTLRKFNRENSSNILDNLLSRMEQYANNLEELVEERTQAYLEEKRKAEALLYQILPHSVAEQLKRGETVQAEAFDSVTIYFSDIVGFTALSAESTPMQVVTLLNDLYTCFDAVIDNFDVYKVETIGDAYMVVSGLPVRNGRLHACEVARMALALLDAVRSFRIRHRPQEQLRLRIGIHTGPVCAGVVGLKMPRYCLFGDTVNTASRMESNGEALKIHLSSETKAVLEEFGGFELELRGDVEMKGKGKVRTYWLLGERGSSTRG
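HEK293 cells stably expressing human Npr1 and cGMP GloSensor pGS-40F, loaded 2 h with 2% GloSensor reagent, given compound 30 min at room temperature. Luminescence read before and 20 min after 0.1 nM hNppA.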
FLuc inh: blocks purified firefly luciferase enzyme activity | purified P. pyralis luciferase, luminescence, biochemical | Potency, µM (top dose mostly 115 µM), hits mostly inhibitors | hit rate 2.5% among 76,000 | AID 1347043; note: nearly all actives have a fitted effect of over 65% in size
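Biochemical qHTS: compound (6-point titration) added to 10uM D-luciferin plus 10uM ATP in Tris acetate pH 7.5 buffer with Mg, Tween-20 and BSA, then purified enzyme at 10nM; light output imaged.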
HEK cytotox: cytotoxic compounds in HEK 293 cells; HEK 293 viability, ATP luminescence (CellTiter-Glo), 48-72 h; Potency, µM (highest dose often 115 µM), most hits filed as inhibitors; hit rate 6.6% among 94,000; AID 1345083; note: nearly all actives have a fitted effect of over 60% in size
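Pintool-delivered compounds were incubated with HEK 293 cells (250 cells/well) at 37 degree Celsius for 48 or 72 hr. ATP-dependent luminescence (CellTiter-Glo) then reported remaining viable cells.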
Hits are given with their value; [ ] = another dose, or the depositor's remark. Unless noted, calls come from the whole dose curve; as a rule, active = well fitted curve in the direction sought with a large enough effect; inconclusive = small, poorly fitted or top-dose-only effect, or another doubt; inactive = no such curve, though single readings can be large; an effect the other way counts as inactive or inconclusive.

What do the screens show for `CN1CCC2(C1)CN(Cc1ccccc1)c1ccc(C(=O)Nc3ccc(F)cc3)cc12` (centres undefined)?
GPT2 inhibitor: inactive; 3T3 cytotox: 25.1µM; NPR1 antag: inactive; FLuc inh: inactive; HEK cytotox: 39.8µM

Results for CC(C)C1=NOC2(CCN(C(=O)c3ccc4c(c3)OCO4)C2)C1 (centres undefined) ?
GPT2 inhibitor: inactive; 3T3 cytotox: 79.4µM; HEK cytotox: inactive

Results for CC(=O)N(C)CCc1noc(C2CN(Cc3c(F)cccc3Cl)C2)n1 ?
GPT2 inhibitor: inactive; 3T3 cytotox: inconclusive; NPR1 antag: inactive; FLuc inh: inactive; HEK cytotox: 40µM

What do the screens show for `CC1(C(=O)NCc2cccnc2)CCCc2cnc(NCc3ccccc3)nc21` (centres undefined)?
GPT2 inhibitor: inactive; 3T3 cytotox: 50µM; NPR1 antag: inactive; FLuc inh: inactive; HEK cytotox: inconclusive

How did Cc1ccc(-c2ccc(CCC(=O)N[C@@H]3CCOC[C@H]3OCC(=O)O)o2)cc1 do in these assays?
GPT2 inhibitor: inactive[11.5 µM]; 3T3 cytotox: inactive; NPR1 antag: inactive; FLuc inh: 25.1µM; HEK cytotox: inactive

Results for CCNC(=O)N1CCCC(c2noc(COc3ccccc3F)n2)C1 (centres undefined) ?
GPT2 inhibitor: inactive; 3T3 cytotox: inactive; NPR1 antag: inactive; FLuc inh: 35µM; HEK cytotox: inactive

How did COc1ccccc1Nc1ccnc(N2CCCC2C(=O)NCCCc2ccccc2)n1 (centres undefined) do in these assays?
GPT2 inhibitor: inactive; 3T3 cytotox: inconclusive; HEK cytotox: inconclusive

How did COc1ccccc1-c1cc(Nc2ccc(N3CCOCC3)cc2)c2onc(C)c2n1 do in these assays?
GPT2 inhibitor: inconclusive; 3T3 cytotox: inconclusive; NPR1 antag: inactive; FLuc inh: inactive; HEK cytotox: 63µM

Results for Cc1ccc(NC(=O)c2ccc3oc(-c4ccncc4)nc3c2)cc1 ?
GPT2 inhibitor: inactive; 3T3 cytotox: inactive; HEK cytotox: inconclusive

What do the screens show for `Cn1nc(-c2ccncc2)cc1NC(=O)c1ccccc1F`?
GPT2 inhibitor: inactive; 3T3 cytotox: inconclusive; HEK cytotox: inconclusive

Results for O=C(NCCn1ccn2nc(-c3ccc(F)cc3)cc2c1=O)c1n[nH]c2c1CCCC2 ?
GPT2 inhibitor: inactive; 3T3 cytotox: inconclusive; NPR1 antag: inconclusive; FLuc inh: 0.398µM; HEK cytotox: inconclusive

What do the screens show for `COc1ccc(OCC(O)CN2CCC(=O)N(CC(C)(C)C)Cc3cc4c(cc32)OCO4)cc1` (centres undefined)?
3T3 cytotox: inconclusive; HEK cytotox: 50µM

Results for COc1ccccc1Nc1ccnc(N2CCC(NC(=O)C3CC3)CC2)n1 ?
GPT2 inhibitor: inactive; 3T3 cytotox: inactive; HEK cytotox: inactive

How did O=C(CC1CCCC1)N1CCC2(CC1)CC(N(Cc1ccc(F)cc1)C1CC1)CCO2 (centres undefined) do in these assays?
GPT2 inhibitor: inactive; 3T3 cytotox: inconclusive; NPR1 antag: inactive; FLuc inh: inactive; HEK cytotox: 45µM

Results for COC1C(=O)N(c2cccc(F)c2)C12CCN(C(=O)Cc1cccc(F)c1)CC2 (centres undefined) ?
GPT2 inhibitor: inactive; 3T3 cytotox: inactive; HEK cytotox: inconclusive

Results for O=C1Nc2ccccc2CN(Cc2ccc(Cl)cc2)C12CCNC2 (centres undefined) ?
GPT2 inhibitor: inactive; 3T3 cytotox: inconclusive; HEK cytotox: 50µM

Results for O=C(CCCc1ccccc1)Nc1cccc(-c2nnc3n2CCCC3)c1 ?
GPT2 inhibitor: inactive; 3T3 cytotox: inconclusive; NPR1 antag: inactive; FLuc inh: inactive; HEK cytotox: inconclusive

What do the screens show for `Cc1ccsc1CN(Cc1cn(-c2ccccc2)nn1)C1CC1`?
GPT2 inhibitor: inactive; 3T3 cytotox: inconclusive; NPR1 antag: inactive; FLuc inh: inconclusive; HEK cytotox: inconclusive

What do the screens show for `CC(=O)NC1(C)CCN(Cc2cccc(-c3ccccc3)c2)C1` (centres undefined)?
GPT2 inhibitor: inactive; 3T3 cytotox: inactive; NPR1 antag: inactive; FLuc inh: inactive; HEK cytotox: inconclusive

How did O=C(Nc1cccc(-c2nnc3n2CCCC3)c1)c1cc(F)cc(F)c1 do in these assays?
GPT2 inhibitor: inactive; 3T3 cytotox: inconclusive; NPR1 antag: inactive; FLuc inh: inactive; HEK cytotox: inactive

Results for CC(=O)NCCCC(=O)N1C2CCC1CN(c1ccc(C(F)(F)F)cc1)C2 ?
GPT2 inhibitor: inactive; 3T3 cytotox: inconclusive; HEK cytotox: inactive

What do the screens show for `COc1ccc(CN2CCC3(C2)C(=NC2CCCCC2)NC(=O)N3c2cccnc2)cc1` (centres undefined)?
GPT2 inhibitor: inactive; 3T3 cytotox: 32µM; HEK cytotox: inactive

How did c1ccc(CCCc2noc(-c3ccc(N4CCCNCC4)nc3)n2)cc1 do in these assays?
GPT2 inhibitor: inactive; 3T3 cytotox: inconclusive; NPR1 antag: inactive; FLuc inh: inconclusive; HEK cytotox: 22µM

What do the screens show for `O=C(c1nc2sccn2c1-c1ccc(C(F)(F)F)cc1)N1CCOCC1`?
GPT2 inhibitor: inactive; 3T3 cytotox: inactive; HEK cytotox: inactive

How did Cc1noc(C)c1-c1cc(-c2cccc(O)c2)cn2cncc12 do in these assays?
GPT2 inhibitor: inactive; 3T3 cytotox: 25.1µM; NPR1 antag: inactive; FLuc inh: inactive; HEK cytotox: inconclusive

Results for COc1ccccc1-c1cccc(C(=O)N2CCN([S+](=O)([O-])c3c(C)noc3C)CC2)c1 ?
GPT2 inhibitor: inactive; 3T3 cytotox: inactive; HEK cytotox: inconclusive

Results for Cc1c(CN2CC(Oc3ccccc3C(=O)NCc3ccccc3)C2)cnn1C ?
GPT2 inhibitor: inactive; 3T3 cytotox: inactive; NPR1 antag: inactive; FLuc inh: inactive; HEK cytotox: inconclusive

Results for COc1cccc(-c2cc(C3CCN(C(=O)c4ccc(Cl)cc4)CC3)[nH]n2)c1 ?
GPT2 inhibitor: inactive; 3T3 cytotox: inconclusive; NPR1 antag: inconclusive; FLuc inh: inactive; HEK cytotox: 45µM

What do the screens show for `O=C(NCc1c[nH]c2ncccc12)c1cccc(Br)c1`?
GPT2 inhibitor: inactive; 3T3 cytotox: inactive; NPR1 antag: inactive; FLuc inh: inactive; HEK cytotox: inconclusive

What do the screens show for `O=C1NC2(CCCN(C(=O)c3ccccc3F)C2)COc2ccccc21` (centres undefined)?
GPT2 inhibitor: inactive; 3T3 cytotox: inconclusive; NPR1 antag: 13µM; FLuc inh: inactive; HEK cytotox: 35µM

How did Cc1ccc(S(=O)(=O)N2CCCC(Cn3c(C4CC4)nc4cccnc43)C2)cc1F (centres undefined) do in these assays?
GPT2 inhibitor: inactive; 3T3 cytotox: inactive; NPR1 antag: inactive; FLuc inh: inactive; HEK cytotox: inconclusive

Results for CC(C)N1C[C@H](O)C[C@H]1c1nc(-c2ccc3c(c2)OCO3)no1 ?
GPT2 inhibitor: inactive; 3T3 cytotox: inactive; NPR1 antag: inactive; FLuc inh: 39.8µM; HEK cytotox: inactive

Screening data (PubChem)
